Compounds with a hit are over-represented: about 2.3% of the library has one in this group of screens.
Mcl1-Bid inh: Mcl-1/Bid binding inhibitors, primary screen, biochemical, TR-FRET, 1536-well; TR-FRET Mcl-1/Bid-Dy647 peptide binding; inhibition, % at 21.7 µM; 0.97% of 220,000 active;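 active = compounds that cut the binding signal by more than half at the single screening dose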;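 also: His-tagged Mcl-1 with europium anti-His antibody binding Bid BH3 peptide; 0% = Mcl-1 plus peptide wells and 100% = peptide-only wells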
GLD-1 TGE inh: GLD-1/TGE RNA complex disruptors, primary screen, biochemical, fluorescence polarization | 0.44% of 320,000 active | Female germline-specific tumor suppressor gld-1 (Caenorhabditis elegans), Q17339 | AID 2280, 2010 | inhibition, % at 5.96 µM | purified GLD-1 + fluorescein TGE RNA;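 active = percent inhibition above a per-plate cutoff, the plate mean of test compounds plus 3 SD, cut at about 30% in these data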;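 also: 0% = DMSO wells with GLD-1 and probe and 100% = wells lacking GLD-1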
Target sequence (Q17339 whole entry, looked up): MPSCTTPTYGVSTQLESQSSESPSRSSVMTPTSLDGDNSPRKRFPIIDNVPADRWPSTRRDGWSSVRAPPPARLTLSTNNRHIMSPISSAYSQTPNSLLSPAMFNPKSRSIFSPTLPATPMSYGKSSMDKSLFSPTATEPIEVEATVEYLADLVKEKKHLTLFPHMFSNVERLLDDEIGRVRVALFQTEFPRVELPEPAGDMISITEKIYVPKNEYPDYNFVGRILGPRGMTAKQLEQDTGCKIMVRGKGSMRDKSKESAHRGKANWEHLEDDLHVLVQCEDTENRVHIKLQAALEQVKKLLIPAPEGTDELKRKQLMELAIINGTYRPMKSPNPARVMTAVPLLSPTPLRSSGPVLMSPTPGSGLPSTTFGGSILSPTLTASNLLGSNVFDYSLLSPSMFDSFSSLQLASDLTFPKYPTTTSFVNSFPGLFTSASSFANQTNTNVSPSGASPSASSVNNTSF
Mcl1 Noxa PPI: Mcl-1/Noxa binding inhibitors, primary screen, biochemical, TR-FRET, 1536-well. Induced myeloid leukemia cell differentiation protein Mcl-1 (Homo sapiens), Q07820. inhibition, % at 21.7 µM. AID 1022, 2008. TR-FRET Mcl-1/Noxa peptide binding, 2 h. 1.5% of 220,000 active;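 active = compounds that cut the protein-peptide binding signal by more than 50% relative to plate controls in a single-dose test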;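 also: His-tagged Mcl-1 with rhodamine Noxa BH3 peptide and terbium anti-His antibody; 0% = Mcl-1 plus Noxa peptide wells and 100% = peptide-only wells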
MCL1 BIM primary: inhibitors of MCL1 binding to BIM-BH3, primary screen, biochemical, fluorescence polarization; Induced myeloid leukemia cell differentiation protein Mcl-1 (Homo sapiens), Q07820; GST-MCL1 / FITC-Bim-BH3 fluorescence polarization; inhibition, % at 10.9 µM; 0.68% of 320,000 active;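 active = inhibition above the mean inhibition of all tested compounds plus 3 SD, set per campaign, cut at about 40% in these data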;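 also: 0% = DMSO wells and 100% = unlabeled Bim-BH3 peptide control; higher means more loss of mP so more displacement of Bim peptide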
Bim-Mcl-1: inhibitors of Bim peptide binding to Mcl-1, primary screen, biochemical, bead-based flow cytometry, multiplex; Induced myeloid leukemia cell differentiation protein Mcl-1 (Homo sapiens), Q07820; 0.1% of 190,000 active; inhibition, % at 10 µM; Bim peptide-Mcl-1 binding; in the data active = inhibition above about 40%;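 also: 0% = no compound tracer wells and 100% = peptide blocker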
Bcl-xL primary: inhibitors of human Bcl-xL, primary screen, biochemical, fluorescence polarization, HTS; Bcl-2-like protein 1 (Homo sapiens), Q07817; GST-Bcl-xL / FITC-Bim BH3 peptide fluorescence polarization; inhibition, % at 10.9 µM; 0.7% of 320,000 active; AID 2129, 2009;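 active = inhibition above the mean of all tested compounds plus 3 SD, cutoff set per campaign, cut at about 30% in these data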;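 also: 0% = DMSO wells and 100% = unlabeled Bim-BH3 peptide competitor; inhibitors lower millipolarization by displacing the labeled peptide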
Target sequence (Q07817 whole entry, looked up): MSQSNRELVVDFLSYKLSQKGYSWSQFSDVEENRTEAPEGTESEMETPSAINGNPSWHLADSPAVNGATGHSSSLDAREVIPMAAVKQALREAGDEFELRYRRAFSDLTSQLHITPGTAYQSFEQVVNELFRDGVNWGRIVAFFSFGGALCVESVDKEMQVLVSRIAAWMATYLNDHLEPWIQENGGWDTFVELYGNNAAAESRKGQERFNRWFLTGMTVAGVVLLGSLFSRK
BCLXL inh confirm: Bcl-xL inhibitors blocking Bim BH3 binding, confirmation, counter-screen for MCL1 inhibitor project, biochemical, fluorescence polarization | shares compounds with MCL1 BIM primary | GST-Bcl-xL / FITC-Bim BH3 peptide FP binding | inhibition, % at 10.9 µM | 54% of 1,700 active | AID 2166, 2009;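 active = inhibition above a cutoff equal to the mean inhibition of all tested compounds plus 3 SD, cut at about 30% in these data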;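 also: 0% = DMSO wells and 100% = unlabeled Bim BH3 control peptide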
MCL1 inh confirm: inhibitors of MCL1 binding to BIM-BH3, confirmation, biochemical, fluorescence polarization, triplicate; shares compounds with MCL1 BIM primary; GST-MCL1 / FITC-Bim-BH3 fluorescence polarization; inhibition, % at 10.9 µM; 61% of 1,700 active;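 active = inhibition above the average of all tested compounds plus 3 SD, cut at about 40% in these data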;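 also: 0% = DMSO wells and 100% = unlabeled Bim-BH3 control peptide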
Numbers without * were called inactive; · = no result shown; + = active, no number.

SMILES | Mcl1-Bid inh | GLD-1 TGE inh | Mcl1 Noxa PPI | MCL1 BIM primary | Bim-Mcl-1 | Bcl-xL primary | others
O=c1cc2oc3cc(O)c(O)cc3c(-c3ccccc3O)c-2cc1O | 10 | · | 50 | · | · | ·
Cc1cccc(C(C)C)c1NC(=O)C(C)OC(=O)Cc1n[nH]c(=O)c2ccccc12 (stereo not drawn) | · | 1 | · | 0 | · | -2
CC1=N/C(=C/c2cc(Br)cc(Br)c2O)C(=O)O1 | · | -2 | · | 0 | · | 5
Cc1ccc(CNc2ccc3c(c2)OCO3)cc1 | -42 | -7 | 25 | 159* | 6 | 139* | BCLXL inh confirm=106*;MCL1 inh confirm=135*
CC(C)C1NC2(C(=O)c3ccccc3C2=O)C2C(=O)N(c3ccc(F)cc3)C(=O)C12 (stereo not drawn) | -20 | 120* | 48 | 64* | -7 | 80* | BCLXL inh confirm=11;MCL1 inh confirm=7
CC(=O)N1CCc2c(sc(NC(=O)c3ccc(S(=O)(=O)N(C)C)cc3)c2C#N)C1 | · | 3 | · | 41* | · | 1 | BCLXL inh confirm=38*;MCL1 inh confirm=39
FC(F)(F)c1n[nH]c(=S)n1/N=C/c1ccco1 | -25 | -1 | 12 | -30 | -6 | -26
O=C(Nc1ccc(Cl)c(Cl)c1)c1ccc(Cl)c(Cl)c1 | -24 | 2 | 9 | 2 | · | 5
C/C(=N\NC(=O)c1cc(O)ccc1O)c1cccc(NC(=O)c2ccc(Cl)cc2)c1 | · | 13 | · | 48* | · | 27 | BCLXL inh confirm=28;MCL1 inh confirm=47*
COc1ccc(NC(=O)/C(C#N)=C\c2ccc(N3CCOCC3)o2)cc1 | -44 | -266 | -1 | -270 | -9 | -176
COc1cccc(N2[C@@H](CC(C)=O)c3cc(C(F)(F)F)ccc3S2(=O)=O)c1 | · | -8 | · | -2 | · | 4
Cc1cccc(N2C(=O)c3cccc4c(N)ccc(c34)C2=O)c1 | · | + | · | + | · | + | BCLXL inh confirm=198*;MCL1 inh confirm=+
CN(Cc1ccccc1)S(=O)(=O)CCNC(=O)c1ccc2c(c1)OCO2 | · | 8 | · | 0 | · | 4
Cc1ccc2[nH]c3c(c2c1)CN(C(=O)CN(C)CC1OCCO1)CC3 | -38 | 53* | 0 | 61* | -8 | 58* | BCLXL inh confirm=9;MCL1 inh confirm=11
CC(=O)Oc1cccc(N2C(=O)C3C4C=CC(CC4)C3C2=O)c1 (stereo not drawn) | · | 1 | · | 6 | · | 2
COCCNC(=O)/C(C#N)=C/c1c(N2CCN(C)CC2)nc2c(C)cccn2c1=O | · | -4 | · | 6 | · | 6
CCc1noc(C)c1C(=O)NNC(=O)COc1ccc(Br)cc1 | · | 1 | · | 19 | · | 6
Cc1ccc(N2C(=O)[C@@H]3[C@H](C2=O)C2CCCN2[C@@H]3C(=O)c2ccccc2)cc1 (stereo partly drawn) | -8 | 48* | 24 | 81* | 0 | 78* | BCLXL inh confirm=64*;MCL1 inh confirm=76*
O=C(Nc1ccc2c(c1)nc1n2CCN(C2CCCCC2)C1)NC1CCCCC1 | -25 | 28 | 41 | 67* | -5 | 57* | BCLXL inh confirm=44*;MCL1 inh confirm=54*
COc1cc(NC(=S)N2CCN(CCO)CC2)cc(OC)c1 | · | 4 | · | 82* | · | 73* | BCLXL inh confirm=18;MCL1 inh confirm=30
C=CCn1c(CC#N)nnc1N1CCOCC1 | -2 | -4 | 34 | 65* | -2 | -2 | BCLXL inh confirm=7;MCL1 inh confirm=4
COc1ccc(S(=O)(=O)/N=C2/NC(=O)/C(=C/c3ccco3)S2)cc1 | -40 | 10 | 9 | 42* | -2 | 22 | BCLXL inh confirm=18;MCL1 inh confirm=24
Nc1nc(COC(=O)C2CC(=O)N(CCc3ccccc3)C2)nc(Nc2ccccc2)n1 (stereo not drawn) | · | -5 | · | -4 | · | -5
O=C(c1ccco1)[C@@H]1[C@@H]2C(=O)N(c3ccccc3)C(=O)[C@@H]2C2c3ccccc3C=CN21 (stereo partly drawn) | · | 69* | · | 79* | · | 79* | BCLXL inh confirm=60*;MCL1 inh confirm=77*
COc1ccc(NC(=O)CC(C)NCCCN2CCCC2=O)cc1 (stereo not drawn) | · | -3 | · | -5 | · | -1
SMILES | Mcl1-Bid inh | GLD-1 TGE inh | Mcl1 Noxa PPI | MCL1 BIM primary | Bim-Mcl-1 | Bcl-xL primary | others
Cc1cc(-c2nc3c4c5c(sc4[nH]c(=O)n3n2)CCC5)c(C)o1 | 73* | -2 | 101* | 76* | 1 | 25 | BCLXL inh confirm=28;MCL1 inh confirm=70*
COc1ccc(S(=O)(=O)Nc2cc(SCC(=O)O)c(O)c3ccccc23)cc1 | · | 6 | · | · | · | 25 | BCLXL inh confirm=30
CCC(NC(=O)c1ccccc1NC(=O)C(C)(C)C)C(=O)N1CC(C)OC(C)C1 (stereo not drawn) | · | 5 | · | · | · | ·
O=c1oc2ccccc2nc1/C=C(O)/C=C\c1ccccc1 | -6 | 34* | 2 | 69* | -3 | 57* | BCLXL inh confirm=-40;MCL1 inh confirm=-94
O=C(CNC(=O)c1nc[nH]c1C(=O)N1CCN(c2ccccc2)CC1)OCc1ccccc1 | · | -1 | · | -4 | · | -3
CCc1c(C)nc2c(-c3ccccc3OC)c(C)[nH]n2c1=O | · | 2 | · | 2 | · | 2
CCOc1ccccc1C(=O)Nc1ccc2nc(N3CCN(c4ncccn4)CC3)cc(C)c2c1 | · | 2 | · | 3 | · | 5
CCCCCCCCCCCCCCCC(=O)OC(CC(=O)O)C[N+](C)(C)C (stereo not drawn) | · | 3 | · | 85* | · | 12 | BCLXL inh confirm=9;MCL1 inh confirm=8
COc1ccc(OC)c(Nc2nc(=O)c3cccnc3s2)c1 | -59 | · | 56* | · | 0 | ·
C[C@@H]1O[C@@H](Oc2c(-c3ccc(O)c(O)c3)oc3cc(O)cc(O)c3c2=O)[C@H](O)[C@H](O)[C@H]1O | · | 4 | · | · | · | ·
CCC1CSC(=Nc2ccc(C)cc2)N1C(=O)CN1C(=O)NC2(CCCC2)C1=O (stereo not drawn) | · | 2 | · | -6 | · | 0
Cc1cn2c(=O)c(C(=O)N3CCN(c4ccccc4)CC3)cnc2s1 | · | 0 | · | 5 | · | 2
O=C(COC(=O)CNC(=O)c1ccc(Cl)cc1)Nc1ccc(Cl)cn1 | · | 5 | · | · | · | ·
CCc1cc[n+](-c2nc([O-])sc2C=O)cc1 | -35 | 99* | -2 | 136* | -1 | 122* | BCLXL inh confirm=83*;MCL1 inh confirm=119*
Cn1c(=O)c(Nc2ccc(Cl)cc2)c2c3c(cccc31)C(=O)c1ccccc1-2 | -36 | 172* | -5 | + | 15 | + | BCLXL inh confirm=162*;MCL1 inh confirm=197*
COc1ccc(CC(=O)Nc2cccc(C(=O)Nc3cccc(C)c3)c2)cc1 | -34 | 6 | -8 | 118* | -1 | 6 | BCLXL inh confirm=1;MCL1 inh confirm=5
O=C(c1ccco1)N1CCN(CCCCN2C(=O)c3ccccc3C2=O)CC1 | -12 | -5 | 11 | 8 | 3 | 6
COc1ccc(SCCN2CC[C@@H](C(C)(C)C)CCC2=O)cc1 | · | -6 | · | 0 | · | 7
Cc1ccc(C)c(NC(=O)CN2C(=O)NC(CCc3ccccc3)C2=O)c1 (stereo not drawn) | · | 0 | · | · | · | ·
